Shown are actives, neighbours in structure and some others; about 5.8% of the full set was active somewhere.
PINK1 expr mod = modulators of PINK1 expression | PINK1 immunofluorescence, high-content cytometry, 24 h | Potency, µM (titrated, usually from 76.6 µM), for the others: at the top dose activation (PINK1 increase), usual class: activators | 410,000 compounds, 0.2% hits | AID 624263; active means well fitted activation curve with a large enough effect; inconclusive means small, poorly fitted or top-dose-only effect; cell line not stated here; further: % of control where 0% means no effect; nearly all actives have a fitted effect of over 65% in size
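PINK1 protein level read as immunofluorescence by microplate cytometer in a fixed, stained stable cell line after 24 h exposure to five compound concentrations, with CCCP as control.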
MCF10A rereplic = inducers of DNA re-replication in MCF 10A breast cells | MCF 10A DNA re-replication, Hoechst nuclear intensity, 48 h | Potency, µM (series often up to 46.1 µM), for the others: top-dose activity, positive = re-replication, usual class: activators | 350,000 compounds, 2.9% hits | AID 624296; further: % of control where 0% means no effect; nearly all actives have a fitted effect of over 50% in size
KB-V1 cytotox = KB-V1 MDR subline cytotoxicity; KB-V1 MDR cells viability, CellTiter-Glo, 72 h; Potency, µM (titrated, usually from 46.1 µM), hits mostly cytotoxic; 400,000 compounds, 3.4% hits; further: on the % scale 0 is the no-effect control and ±100 the full control effect; nearly all actives have a fitted effect of over 60% in size
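qHTS viability screen in drug-selected KB-V1 MDR cells: 72 h compound treatment at 37 degrees C, ATP luminescence end point.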
KB-3-1 tox = kills parental KB-3-1 adenocarcinoma cells; 400,000 compounds, 1.4% hits; Potency, µM (top dose mostly 46.1 µM), usual class: cytotoxic; KB-3-1 viability, CellTiter-Glo ATP luminescence, 72 h; further: on the % scale 0 is the no-effect control and ±100 the full control effect; nearly all actives have a fitted effect of over 60% in size
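Screening of KB-3-1 cells (DMEM, 10% FBS, phenol-red free) ran from lowest to highest compound concentration; after 72 h at 37 °C viability was read luminescently and curves fitted.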
12-LOX inh = blocks human arachidonate 12S-lipoxygenase. Potency, µM (highest dose often 108 µM), for the others: top-dose activity change, negative = inhibition, actives largely listed as inhibitors. purified 12hLO, xylenol orange hydroperoxide absorbance. P18054. 580,000 compounds, 1.1% hits; further: on the % scale 0 is the no-effect control and ±100 the full control effect
Target sequence (P18054 whole entry, looked up): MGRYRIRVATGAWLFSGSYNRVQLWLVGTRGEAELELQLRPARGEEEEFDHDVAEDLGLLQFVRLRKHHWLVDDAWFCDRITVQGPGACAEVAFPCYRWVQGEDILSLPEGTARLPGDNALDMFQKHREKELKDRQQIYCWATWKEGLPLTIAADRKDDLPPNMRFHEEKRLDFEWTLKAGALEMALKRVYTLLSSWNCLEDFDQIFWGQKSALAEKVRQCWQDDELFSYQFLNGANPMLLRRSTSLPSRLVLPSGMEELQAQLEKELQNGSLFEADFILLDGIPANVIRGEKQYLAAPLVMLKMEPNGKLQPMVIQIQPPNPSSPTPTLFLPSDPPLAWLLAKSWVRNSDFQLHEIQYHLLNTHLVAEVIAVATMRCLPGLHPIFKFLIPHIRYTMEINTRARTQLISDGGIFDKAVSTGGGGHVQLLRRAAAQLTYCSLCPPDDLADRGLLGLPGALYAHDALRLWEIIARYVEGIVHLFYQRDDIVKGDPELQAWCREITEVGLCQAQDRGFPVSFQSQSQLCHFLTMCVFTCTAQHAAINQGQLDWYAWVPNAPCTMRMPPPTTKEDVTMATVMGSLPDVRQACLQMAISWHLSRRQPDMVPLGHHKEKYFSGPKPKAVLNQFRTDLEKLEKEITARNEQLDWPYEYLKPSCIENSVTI
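Purified human 12hLO at 150 nM in 25 mM Hepes, 0.01% Triton X-100, pH 7.0, preincubated 15 min at room temperature with compound. Reaction started with 40 uM arachidonic acid, 30 min at room temperature. Hydroperoxide measured by Fe-xylenol orange, 573/405 nm absorbance ratio.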
SW480 rerep = induces DNA re-replication in SW480 colon adenocarcinoma cells; SW480 DNA re-replication, Hoechst DNA content imaging, 48 h; Potency, µM (highest dose often 46.1 µM), for inactives: at the highest dose re-replication activation, hits mostly activators; 340,000 compounds, 1.8% hits; AID 624297; further: % of control where 0% means no effect; nearly all actives have a fitted effect of over 55% in size
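Image-based read-out: total Hoechst fluorescence of nuclei (405 nm excitation, 500-530 nm emission), with hits raising the fraction of high-intensity nuclei. SW480 colon cells incubated 48 hr with compounds at 37 C.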
An asterisk follows results filed as active; i = inactive; ? = inconclusive; . = not tested or not shown; [ ] = dose if it differs, or a comment. Unless noted, the call rests on the fitted dose curve; in most records, active means well fitted curve in the direction sought with a large enough effect; inconclusive means small, poorly fitted or top-dose-only effect, or another doubt; inactive means no such curve, though single readings can be large; an effect the other way counts as inactive or inconclusive. Potency means the concentration at half of the fitted maximal effect.

SMILES	PINK1 expr mod	MCF10A rereplic	KB-V1 cytotox	KB-3-1 tox	12-LOX inh	SW480 rerep
CCC(=O)Nc1ccc(N2CCN(Cc3ccccc3)CC2)cc1	0%	8.2µM*	i	i	-5%	-6%
COc1ccccc1CNc1nc2ccccc2nc1NS(=O)(=O)c1cc(C)ccc1C	.	.	.	.	-1%	.
Cc1ccccc1NC(=O)Nc1ccc2c(c1)N(C(=O)c1ccccc1)CC2	.	.	.	.	-5%	.
CCOC(=O)C1CCCN(CC(=O)/C=C2/N(C)c3ccccc3C2(C)C)C1 (centres undefined)	1%	?	i	i	?	5%
Cc1ccc(NC(=O)CS(=O)CC(=O)NCCCc2ccccc2)cc1Cl (centres undefined)	.	?	i	i	-5%	7.3µM*
Nc1ncnc(Sc2ncccn2)c1[N+](=O)[O-]	4%	?	?	3.7µM*	-17%	?
CC(C)CCn1c(N2CCN(CCCc3ccccc3)CC2)nc2c1c(=O)[nH]c(=O)n2C	.	.	.	.	-26%	.
COc1ccc(NS(=O)(=O)c2cccc(C(=O)NCC(c3ccccc3)N(C)C)c2)cc1 (centres undefined)	-5%	-2%	i	i	1%	-6%
COc1ccccc1CNc1nc(-c2ccc3c(c2)OCO3)nc2ccccc12	16%	.	.	.	?	.
COCCNC(=O)CS(=O)(=O)Cc1nc(-c2ccccc2C)oc1C	.	.	.	.	30%	.
O=C(Nc1ccc(N2CCN(C(=O)c3ccccc3)CC2)c(Cl)c1)c1ccco1	1%	?	?	?	5%	-1%
CCOc1ccccc1NC(=O)c1nc2ccccc2nc1N1CCOCC1	.	.	.	.	-24%	.
COc1ccc(-c2csc(NC(=S)NC(=O)/C=C/c3ccccc3)n2)cc1Br	13%	19%	12µM*	?	66%	-4%
O=C(NC1CCCc2c1cnn2-c1cc(F)cc(F)c1)c1ccccn1 (centres undefined)	1%	2%	i	?	i	-3%
CCN(Cc1ccccc1)C(=O)c1ccc(CNS(=O)(=O)c2ccc(C)cc2)cc1	-1%	21µM*	18µM*	i	-24%	82%
CCOC(=O)CSC1=C(C#N)C(c2ccccc2OCC)C(C(=O)OCC)C(=O)N1 (centres undefined)	1%	?	i	i	-26%	-2%
CC(C)=C/C(C)=N/Nc1ccc(S(N)(=O)=O)cc1[N+](=O)[O-]	.	.	.	.	38%	.
Cc1cccc(CN(C)CCc2ccccn2)c1	-5%[38.3 µM]	2%	i	i	?	-14%
COc1ccccc1N1CCN(C(=O)c2oc3ccccc3c2NC(=O)C(C)Oc2ccccc2)CC1 (centres undefined)	2%	.	i	?	-9%	.
Cc1ccc(C(C)C)c(OCC(O)CN2CCOCC2)c1 (centres undefined)	2%[38.3 µM]	?	i	i	-9%	19%
Fc1ccc(C2=NN(c3ccccc3)C(c3ccco3)C2)cc1 (centres undefined)	15%	?	i	i	?	6.5µM*
COc1ccccc1C1CCN(c2cc(O)ccc2[N+](=O)[O-])CC1	?	16µM*	?	i	?	-36%
CC1CCc2c(sc(/N=C/c3cccnc3)c2C(N)=O)C1 (centres undefined)	1%	-3%	i	i	32µM*	-5%
Cc1cc(Cl)ccc1NC(=O)CN(c1ccccc1F)S(=O)(=O)c1ccccc1	.	.	.	.	6%	.
COc1ccc(CCNC(=O)c2c(C)nn(-c3ccc(F)cc3)c2-n2cccc2)cc1OC	?	.	5.2µM*	5.8µM*	-18%	.
SMILES	PINK1 expr mod	MCF10A rereplic	KB-V1 cytotox	KB-3-1 tox	12-LOX inh	SW480 rerep
Cc1cccc(N2CCN(C(c3ccccc3)c3nnnn3C(C)(C)C)CC2)c1C (centres undefined)	3%	18%	9.2µM*	?	10%	?
CCn1nc(C)c(CNC(=O)c2cc(COc3ccc(F)cc3Cl)on2)c1C	3%	12%	?	?	-9%	0%
COc1cc(C(=O)c2cc3c(cc2C)OCO3)cc(OC)c1OC	10%	.	0.41µM*	0.16µM*	3%	.
Cc1ccc(C(=O)Nc2ccc(S(=O)(=O)N3CCc4ccccc4C3)cc2)o1	-4%[38.3 µM]	4%	15µM*	i	0%	-1%
COc1ccc(/C=C/c2cc(C(F)(F)F)[nH]c(=O)n2)cc1OC	-3%	?	i	?	8.9µM*	16µM*
CCOC(=O)c1sc(NC(=O)Nc2cccc(Cl)c2)cc1C	?	?	13µM*	?	-16%	26%
Cc1c(-c2ccc(O)cc2)nn(-c2ccc(O)cc2)c1-c1ccc(OCCN2CCCCC2)cc1	.	.	.	.	20µM*	.
COc1ccc(CN2C(=O)c3ccccc3C(/C=N/OCc3ccc(Cl)cc3)C2=O)cc1 (centres undefined)	?	19%	?	?	-2%	?
Fc1ccc(Oc2nc(-c3ccccc3)nnc2C(F)(F)F)cc1	-1%	?	i	i	-7%	2%
O=C(NCc1ccc(F)cc1)C1CCN(S(=O)(=O)c2ccc3c(c2)OCCCO3)CC1	0%	11%	?	i	-13%	2%
Cc1ccc(-n2c(C)cc(C(=O)Cn3nc(C(=O)O)c4ccccc4c3=O)c2C)cc1	1%	-6%	?	i	-19%	8%
N#Cc1ccsc1NC(=O)CN1CCN(Cc2ccccc2)CC1	0%	-6%	i	i	14%	-2%
CCn1c(=O)cc(OCC(=O)Nc2ccc(C)cn2)c2ccccc21	12%[38.3 µM]	21µM*	?	i	0%	12%
CN(Cc1ccc(F)cc1)Cc1ccc(C(F)(F)F)cc1	.	.	.	.	24%[176 µM]	.
Cc1cc2c(cc1C)N(C(=O)CSC1=NCCS1)C(C)(C)c1ssc(=S)c1-2	-6%[38.3 µM]	4%	16µM*	i	?	10%
Cc1ccc(Nc2nc(-c3ccc(C)cc3C)cs2)cc1	.	.	.	.	6.3µM*	.
O=C(NC(=S)Nc1ccc(S(=O)(=O)N2CCCCC2)cc1)c1ccccc1	3%	14%	i	i	13µM*	0%
CCCCc1nc2n[nH]c(N)c2c2c1CCCC2	0%	?	0.52µM*	4.1µM*	-11%	1%
CCN1/C(=C2\SC(=S)N(Cc3ccccc3)C2=O)Sc2ccccc21	?	-2%	i	i	-21%	-42%
CCc1ccc(C(=O)CN2C(=O)NC3(CCCCCC3)C2=O)cc1	5%	?	i	i	?	10%
N#Cc1nc(COc2ccccc2)oc1NCc1cccnc1	.	.	.	.	5%	.
COc1ccc(/C=N/NC(=O)c2cc(-c3ccccc3OC(C)C)nc3ccccc23)cc1CN1CCOCC1	3%	8.2µM*	?	i	-2%	27%
Fc1ccc(N/N=C/c2ccncc2)c(F)c1	-1%	2%	?	i	?	-7%
COc1cccc(NC(=S)/C(=C(\[O-])c2cc(C)n(-c3ccccc3F)c2C)[n+]2ccc(N(C)C)cc2)c1	16µM*	?	i	?	?	?
O=C(c1c(Cl)nc2sccn12)N1CCN(c2cccc(Cl)c2)CC1	8%	4.1µM*	?	1.6µM*	-83%	2.9µM*
